High-throughput results: PubChem, several laboratories
MEX-5 binding – C. elegans MEX-5 TCR-2 RNA binding activity. Q9XUB2. MEX-5/FITC-TCR2 RNA binding, fluorescence polarization; active compounds read low. activity score (negative = inhibition of binding), % at 10 µM. 300,000 tested, 0.38% active. AID 1832;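 active = inhibition past about -25% in most replicates, and total fluorescence under double the plate's negative control median, limit read from the data; inconclusive = replicates evenly split on the limit, or fluorescence at least double controls; inactive = too little inhibition in most replicates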;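 also: 0% = DMSO and -100% = 5 µM competing unlabeled TCR2 RNA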
GLD-1 TGE inh – GLD-1-TGE RNA interaction inhibition (C. elegans) | 320,000 tested, 0.44% active | inhibition, % at 5.96 µM | Q17339 | AID 2280 | purified GLD-1 + fluorescein TGE RNA, fluorescence polarization;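 active = percent inhibition above a per-plate cutoff, the plate mean of test compounds plus 3 SD, cut at about 30% in these data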;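 also: 0% = DMSO wells with GLD-1 and probe and 100% = wells lacking GLD-1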
Target sequence (Q17339 whole entry, looked up): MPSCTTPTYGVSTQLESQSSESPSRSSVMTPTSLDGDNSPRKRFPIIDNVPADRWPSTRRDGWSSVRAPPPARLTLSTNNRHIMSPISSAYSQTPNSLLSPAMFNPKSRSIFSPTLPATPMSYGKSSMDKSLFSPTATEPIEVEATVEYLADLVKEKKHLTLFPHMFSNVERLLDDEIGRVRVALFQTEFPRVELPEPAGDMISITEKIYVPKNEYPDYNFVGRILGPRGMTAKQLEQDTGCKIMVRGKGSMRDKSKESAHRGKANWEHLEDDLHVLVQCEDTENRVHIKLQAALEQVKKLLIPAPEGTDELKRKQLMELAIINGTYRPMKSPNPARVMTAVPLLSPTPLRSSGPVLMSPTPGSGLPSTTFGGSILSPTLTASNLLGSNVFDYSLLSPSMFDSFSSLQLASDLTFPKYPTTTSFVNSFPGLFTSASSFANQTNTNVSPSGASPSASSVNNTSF
BCLXL inh – inhibitors of human Bcl-xL. Q07817. GST-Bcl-xL / FITC-Bim BH3 peptide fluorescence polarization. inhibition, % at 10.9 µM. 320,000 tested, 0.7% active;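 active = inhibition above the mean of all tested compounds plus 3 SD, cutoff set per campaign, cut at about 30% in these data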;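 also: 0% = DMSO wells and 100% = unlabeled Bim-BH3 peptide competitor; inhibitors lower millipolarization by displacing the labeled peptide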
MCL1 BIM primary – disrupts human MCL1 binding to BIM-BH3 peptide; Q07820; GST-MCL1 / FITC-Bim-BH3 fluorescence polarization; inhibition, % at 10.9 µM; 320,000 tested, 0.68% active; AID 2057;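 active = inhibition above the mean inhibition of all tested compounds plus 3 SD, set per campaign, cut at about 40% in these data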;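 also: 0% = DMSO wells and 100% = unlabeled Bim-BH3 peptide control; higher means more loss of mP so more displacement of Bim peptide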
E coli Lon inh – inhibitors of E. coli Lon protease. purified E. coli Lon protease, fluorescence polarization. inhibition, % at 7.94 µM. 360,000 tested, 0.42% active. AID 602123; in the data active = inhibition above about 13%, passing the limit was not always enough;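 also: 0% = enzyme with probe and DMSO and 100% = no enzyme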
Bcl-xL conf – counter-screen for MCL1 inhibitors: confirmation of human Bcl-xL inhibitors; GST-Bcl-xL / FITC-Bim BH3 peptide FP binding; inhibition, % at 10.9 µM; 1,700 tested, 54% active; shares compounds with MCL1 BIM primary;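 active = inhibition above a cutoff equal to the mean inhibition of all tested compounds plus 3 SD, cut at about 30% in these data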;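 also: 0% = DMSO wells and 100% = unlabeled Bim BH3 control peptide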
MCL1 inh confirm – MCL1-BIM-BH3 interaction inhibition, confirmation; shares compounds with MCL1 BIM primary; GST-MCL1 / FITC-Bim-BH3 fluorescence polarization; inhibition, % at 10.9 µM; 1,700 tested, 61% active; AID 2168;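 active = inhibition above the average of all tested compounds plus 3 SD, cut at about 40% in these data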;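 also: 0% = DMSO wells and 100% = unlabeled Bim-BH3 control peptide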
GLD-1 TGE cf – confirmation of C. elegans GLD-1 TGE RNA binding inhibitors; GLD-1/FL-TGE RNA fluorescence polarization, biochemical; 550 tested, 10% active; shares compounds with GLD-1 TGE inh; AID 2459; inhibition, % at 5.96 µM;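 active = average inhibition across triplicates above the hit cutoff set in the primary screen, cut at about 32% in these data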;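 also: 0% = GLD-1 with RNA probe and DMSO and 100% = wells lacking GLD-1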
eLon confirm – confirmation of E. coli Lon protease inhibitors; purified E. coli Lon, fluorescence polarization; inhibition, % at 7.94 µM; 1,400 tested, 31% active; shares compounds with E coli Lon inh; in the data active = inhibition above about 16%;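 also: 0% = enzyme with probe and DMSO and 100% = no enzyme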
An asterisk follows results filed as active; ? = inconclusive; nt = no result given; + = active, no number. Shown are actives, neighbours in structure and some others; about 1.4% of the full set was active somewhere.

SMILES | MEX-5 binding | GLD-1 TGE inh | BCLXL inh | MCL1 BIM primary | E coli Lon inh | Bcl-xL conf | MCL1 inh confirm | eLon confirm | others
COc1ccc([C@H]2CC(=O)C[C@@H](CCn3cccn3)O2)cc1 | nt | nt | nt | nt | 2.2 | nt | nt | nt
Cc1cc(C(=O)N/N=C/c2ccc(-c3ccc([N+](=O)[O-])cc3C)o2)n[nH]1 | -15.7 | -6.5 | 12.5 | 12.3 | 13.3 | nt | nt | nt
COC(=O)c1c(=O)n(O)c2ccc(OC)cc2[n+]1[O-] | -30.3* | 146.5* | 168.5* | 197.9* | 142.5* | 138.4* | 178.0* | 88.3*
CCc1nc2ccc(C(=O)NCc3cccs3)cn2c1N(C)Cc1nccs1 | nt | nt | nt | nt | -11.3 | nt | nt | nt
Cc1oc2c(cc(NS(=O)(=O)c3ccc(F)cc3)c3ccccc32)c1C(=O)O | -9.2 | 0.7 | 21.6 | 22.8 | -16.2 | nt | nt | nt
N#Cc1ccc(Oc2cccc3cccnc23)c([N+](=O)[O-])c1 | -6.1 | 125.4* | 149.7* | 177.4* | 101.4* | 33.0* | 50.8* | 13.2
N#CCCN(CCC#N)C(=O)C1c2ccccc2Oc2ccccc21 | ? | + | + | + | + | 27.6 | 29.1 | 7.3
COCCN1CN(S(=O)(=O)c2ccccc2)c2nc3ccccc3nc21 | 1.7 | 58.7* | 62.0* | 55.3* | 26.0* | 30.5* | 43.3* | -22.4 | GLD-1 TGE cf=13.3
CNC(=O)c1cc(Oc2ccc(NC(=O)Nc3ccc(Cl)c(C(F)(F)F)c3)cc2)ccn1 | nt | 9.8 | 2.1 | -0.2 | 0.3 | nt | nt | nt
CC1CCCCC1NC(=O)CSc1nnc(-c2ccco2)n1N (stereo unspecified) | nt | nt | nt | nt | -11.9 | nt | nt | nt
COc1ccc(OC)c(NC(=O)C2CCCN(S(=O)(=O)c3c(C)noc3C)C2)c1 (stereo unspecified) | -3.6 | 1.1 | 5.6 | -2.9 | 0.3 | nt | nt | nt
CCc1cc(C(=O)Nc2ccc(OC)nc2)sc1C | -58.2* | 84.6* | 111.2* | 118.1* | 50.5* | 108.4* | 130.4* | 4.6
Cc1cc2cc(C=C(C#N)C#N)c(Cl)nc2cc1C | -2.9 | 162.9* | 193.2* | + | 88.8* | 27.1 | 26.8 | 38.9*
O=Cc1c(N2CCN(CCO)CC2)nc2ccccn2c1=O | -8.1 | 41.4* | 60.2* | 68.9* | 40.6* | 54.5* | 76.6* | -5.5 | GLD-1 TGE cf=8.2
COc1ccc(CNC(=O)C2Cc3c(-c4ccc5c(c4)OCO5)ccnc3O2)cc1OC (stereo unspecified) | nt | nt | nt | nt | 3.6 | nt | nt | nt
COc1ccc(NC(=O)Nc2ccc([N+](=O)[O-])cc2)cn1 | -7.9 | 46.1* | 68.2* | 71.0* | 19.5* | 38.2* | 53.3* | 1.5
O=C(N/N=C/c1cc(Br)c(Br)o1)c1cccnc1 | -11.6 | 40.4* | 93.9* | 126.1* | 26.6* | 34.2* | 44.3* | 5.6 | GLD-1 TGE cf=3.1
COc1ccc(C(=O)c2ccsc2N)cc1 | 0.1 | 65.8* | 105.2* | 108.0* | 90.2* | 14.3 | 17.7 | 5.8
O=C(Nc1cccc(C(=O)N2CCCCC2)c1)c1ccccc1 | nt | nt | nt | nt | 10.3 | nt | nt | nt
COc1cccc(-c2nc(-c3ccccn3)no2)c1OC | -1.7 | -3.7 | 5.8 | 0.5 | 4.2 | nt | nt | nt
Clc1ccccc1C1=CC(c2ccco2)n2ncnc2N1 (stereo unspecified) | -9.0 | 20.8 | 49.3* | 50.3* | 31.4* | 34.5* | 44.1* | -3.6
Cc1ccc(S(=O)(=O)C(C#N)c2nc3ccccc3nc2OC(C)C)cc1 (stereo unspecified) | -8.5 | 0.6 | 6.1 | 1.3 | -7.5 | nt | nt | nt
COc1cc(C2C(C#N)=C(N)OC3=C2C(=O)CC(C)(C)C3)c([N+](=O)[O-])cc1OC (stereo unspecified) | -54.2* | 154.2* | + | + | 34.5* | 63.8* | 82.4* | 18.8*
O=C(Nc1ccc2c(c1)OCCO2)C(c1ccnc2ccccc12)N1CCC(Cc2ccccc2)CC1 (stereo unspecified) | nt | nt | nt | nt | -5.8 | nt | nt | nt
CCNC(=O)C1CCCN(Cc2cc(-c3ccccc3)on2)CC1 (stereo unspecified) | nt | nt | nt | nt | -10.2 | nt | nt | nt
